SMN2 splice up = enhancers of SMN2 splice variant expression; HEK293 SMN2-luciferase splicing reporter, luminescence, 30-36 h; Potency, µM (doses to about 46.1 µM), without a hit: at the top dose activity change, positive = activation, usual class: activators; 2.8% of 210,000 active; AID 1458; also: % of control where 0% means no effect; nearly all actives have a fitted effect of over 55% in size
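qHTS luciferase splicing reporter: luminescence rises when SMN2 exon 7 is included in transfected HEK293 cells. Compound exposure lasted 30-36 h at 37C, with 4.5 mM final sodium butyrate as control, followed by a ONE-Glo read.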
FLuc modulator = inhibits or activates purified firefly luciferase, miR-21 counter-screen | P08659 | purified FLuc, Km substrates, luminescence inhibition | Potency, µM (titrated, usually from 57.5 µM), for the others: at the top dose activity change, negative = inhibition, most hits filed as inhibitors | 6.9% of 360,000 active | AID 588342;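 also: plate controls were vehicle for no effect and reference inhibitor for full effect; nearly all actives have a fitted effect of over 55% in size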
Target sequence (P08659 whole entry, looked up): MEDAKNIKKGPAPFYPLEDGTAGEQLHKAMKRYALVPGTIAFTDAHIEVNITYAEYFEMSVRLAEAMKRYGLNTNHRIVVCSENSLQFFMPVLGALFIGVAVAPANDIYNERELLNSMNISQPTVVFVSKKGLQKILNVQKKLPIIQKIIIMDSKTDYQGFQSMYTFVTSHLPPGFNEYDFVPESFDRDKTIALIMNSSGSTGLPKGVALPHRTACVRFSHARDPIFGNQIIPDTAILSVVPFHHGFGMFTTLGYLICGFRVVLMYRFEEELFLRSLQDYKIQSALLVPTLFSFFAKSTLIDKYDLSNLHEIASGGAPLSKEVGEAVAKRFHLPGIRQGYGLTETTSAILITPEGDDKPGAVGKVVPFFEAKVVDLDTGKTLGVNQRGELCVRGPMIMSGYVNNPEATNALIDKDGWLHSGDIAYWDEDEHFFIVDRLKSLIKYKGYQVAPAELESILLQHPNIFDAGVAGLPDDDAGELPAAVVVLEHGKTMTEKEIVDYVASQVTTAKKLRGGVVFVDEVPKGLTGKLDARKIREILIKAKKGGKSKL
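Purified P. pyralis luciferase (10nM final) with 10uM D-luciferin and 10uM ATP (Km levels) in 50mM Tris acetate pH 7.5, 10mM Mg acetate, 0.01% Tween-20, 0.05% BSA; qHTS 6-point titration, ~60 µM downward; luminescence read.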
NPC1 prom act = activates the NPC1 promoter. 2.4% of 320,000 active. Huh7 NPC1 promoter luciferase reporter, 24 h. Potency, µM (highest dose often 9.22 µM), without a hit: top-dose activation, hits mostly activators; also: % of control where 0% means no effect; nearly all actives have a fitted effect of over 60% in size
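Stably transfected Huh7 (NPC1 promoter→luciferase), 1500 cells/well in Opti-MEM + 10% FBS, 2 h settle, then compound 24 h at 37 °C. Luminescence after 10 min with Amplite reagent.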
ELG1 genotox = genotoxicity induction in ELG1-luciferase HEK293T cells; HEK293T ELG1-luciferase reporter, luminescence, 16 h; Potency, µM (highest dose often 46 µM), inactives show at the top dose activity change, positive = activation, most hits filed as activators; 1.3% of 330,000 active; AID 504466; also: % of control where 0% means no effect; nearly all actives have a fitted effect of over 60% in size
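Quantitative HTS format in 1536-well plates. HEK293T ELG1-luciferase reporter cells receive test compound and are incubated 16 hr at 37 °C, 5% CO2; ONE-Glo added, 30 min room temperature, then luminescence read.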
Rab9 prom act = activators of Rab9 promoter. Huh7 Rab9 promoter-luciferase reporter, luminescence, 24 h. Potency, µM (highest dose often 9.22 µM), inactives show at the top dose activation, negative = inhibition, actives largely listed as activators. 2.8% of 320,000 active; also: % of control where 0% means no effect; nearly all actives have a fitted effect of over 60% in size
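Luminescence read-out: Huh7 cells stably expressing Rab9-luciferase, treated 24 h with compound at 37 °C, then lysed with luciferase reagent for 10 min at ambient before reading.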
KinaseGlo FLuc = Kinase-Glo luciferase inhibition (counter-screen); 0.28% of 200,000 active; Kinase-Glo luciferase, ATP luminescence, 8 min; Potency, µM (top dose mostly 38.3 µM), without a hit: at the top dose activity change, negative = inhibition, most hits filed as inhibitors; Q27757; AID 1379; also: % is scaled to controls: 0 for no effect and ±100 for the full control effect; nearly all actives have a fitted effect of over 60% in size
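Light output from Kinase-Glo luciferase with luciferin and 10 uM ATP in 50 mM imidazole pH 7.2, KCl, MgCl2, Tween 20, BSA; compound pin-delivered, 8-min ambient incubation, then luminescence read.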
* hit, by the source's call; [ ] = dose if it differs, or a comment. Sampled rows, rich in hits. Any-hit rate of the full collection: about 7.3%. Calls follow the shape of the dose curve; as a rule, active = well fitted curve in the direction sought with a large enough effect; inconclusive = small, poorly fitted or top-dose-only effect, or another doubt; inactive = no such curve, though single readings can be large; an effect the other way counts as inactive or inconclusive. Potency is read from the fitted curve at half-maximal effect.

Results for O=C(NCc1ccco1)c1cc(-c2ccc3c(c2)OCO3)on1 ?
SMN2 splice up: inconclusive; FLuc modulator: inconclusive; NPC1 prom act: 2.5µM*; ELG1 genotox: inconclusive; Rab9 prom act: 4µM*; KinaseGlo FLuc: -7%

Results for CCOC(=O)N1CCN(C(=O)CSCc2ccc(Cl)cc2)CC1 ?
SMN2 splice up: 8%; FLuc modulator: 6%; NPC1 prom act: -4%; ELG1 genotox: -1%; Rab9 prom act: -2%; KinaseGlo FLuc: -9%

How did CCOc1ccc2ccccc2c1/C=N/NC(=O)c1ccc(C)nc1 do in these assays?
FLuc modulator: 4.8µM*; NPC1 prom act: 0%; ELG1 genotox: 6%; Rab9 prom act: 3%

How did N#C/C(=C\c1cccnc1)C(=O)NC1CCCCC1 do in these assays?
SMN2 splice up: inconclusive; FLuc modulator: 2%; NPC1 prom act: -2%; ELG1 genotox: 14%; Rab9 prom act: -4%; KinaseGlo FLuc: 1%

Results for O=C(N/N=C\c1cn(-c2ccccc2)nc1-c1ccccc1)c1ccc2c(c1)OCO2 ?
SMN2 splice up: 19%; FLuc modulator: 4.8µM*; NPC1 prom act: 5%; ELG1 genotox: 0%; Rab9 prom act: -1%; KinaseGlo FLuc: -9%

What do the screens show for `CSc1ccc(CCNC(=O)c2ccc(-n3c(C)cc4c3CCCC4)cc2)cc1`?
FLuc modulator: -3%

How did Cc1cc(NC(=O)c2nn(C)c(C)c2Br)no1 do in these assays?
FLuc modulator: inconclusive; NPC1 prom act: inconclusive; ELG1 genotox: inconclusive; Rab9 prom act: 2.8µM*

Results for CCc1cccc(NC(=O)C2CCC(CNS(=O)(=O)c3ccc(Br)s3)CC2)c1 (stereo unspecified) ?
SMN2 splice up: 17%; FLuc modulator: 0%

What do the screens show for `Cc1ccc(NCc2ccccc2-c2nnc(-c3ccccc3Cl)o2)c(C)c1`?
SMN2 splice up: 11%; FLuc modulator: inconclusive

Results for COc1cccc(CNC(=O)CN2C(=O)N(c3cccc(Cl)c3)S(=O)(=O)c3ccccc32)c1OC ?
FLuc modulator: -1%

How did COc1ccccc1C(=O)Nc1ccc(C(=O)O)cc1 do in these assays?
SMN2 splice up: 9%; FLuc modulator: -13%; NPC1 prom act: 0%; ELG1 genotox: 3%; Rab9 prom act: -1%; KinaseGlo FLuc: 1%

Results for O=C(Nc1cccc(Br)c1)c1ccc(OC2CSC2)cc1 ?
SMN2 splice up: 74%; FLuc modulator: 2.7µM*; NPC1 prom act: inconclusive; ELG1 genotox: 3.3µM*; Rab9 prom act: 2.2µM*; KinaseGlo FLuc: inconclusive

Results for O=C(OCc1ccc(Cl)cc1)c1cnccn1 ?
SMN2 splice up: 19%; FLuc modulator: -4%; NPC1 prom act: 4%; ELG1 genotox: -1%; Rab9 prom act: 6%; KinaseGlo FLuc: -5%

What do the screens show for `COc1cc(OC)c(NC(=O)CCCn2nc(C)c3sc4ccccc4c3c2=O)cc1Cl`?
FLuc modulator: 13µM*

What do the screens show for `COc1ccc(C(=O)Nc2nc(C)c(C(=O)N(C)C)s2)cc1OC`?
SMN2 splice up: inconclusive; FLuc modulator: 13µM*; NPC1 prom act: 17%; ELG1 genotox: inconclusive; Rab9 prom act: 22%; KinaseGlo FLuc: -15%

Results for Cc1cccc(NC(=O)c2ccc3c(Cl)c4c(nc3c2)CCCC4)n1 ?
SMN2 splice up: 3.2µM*; FLuc modulator: 0.67µM*; NPC1 prom act: 1.1µM*; ELG1 genotox: 2.9µM*; Rab9 prom act: 0.56µM*; KinaseGlo FLuc: -21%

What do the screens show for `CC#N`?
SMN2 splice up: 4%

Results for O=C(CSc1nc2c([nH]c3ccccc32)c(=O)n1-c1ccc(Cl)cc1)N1CCCCCC1 ?
FLuc modulator: -1%

What do the screens show for `Cc1sc(NC(=O)C2C3CCC(O3)C2C(=O)O)nc1-c1ccc(CC(C)C)cc1` (stereo unspecified)?
SMN2 splice up: 20%; FLuc modulator: 15µM*; NPC1 prom act: 7%; ELG1 genotox: inconclusive; Rab9 prom act: 20%; KinaseGlo FLuc: 0%

What do the screens show for `Cc1ccc(SCCC(=O)N2CCCC2)cc1`?
SMN2 splice up: -12%; FLuc modulator: -14%; NPC1 prom act: 25%; ELG1 genotox: 15µM*; Rab9 prom act: 25%; KinaseGlo FLuc: -2%

How did Cc1ccc(-c2noc(-c3cc(-c4ccc(F)cc4)n[nH]3)n2)cc1 do in these assays?
FLuc modulator: -10%

What do the screens show for `O=C(c1cc(-c2cccs2)nc2ccccc12)N1CCN(c2ccccc2)CC1`?
SMN2 splice up: -17%; FLuc modulator: 11µM*; NPC1 prom act: -9%; ELG1 genotox: -13%; Rab9 prom act: -1%; KinaseGlo FLuc: -1%

Results for O=c1sc2ccccc2n1Cc1ccccc1 ?
SMN2 splice up: -2%; FLuc modulator: -10%; NPC1 prom act: -3%; ELG1 genotox: 5%; Rab9 prom act: -2%; KinaseGlo FLuc: 2%

Results for COc1ccccc1C(=O)Nc1ccc(N2CCCCC2)cc1 ?
SMN2 splice up: 18µM*; FLuc modulator: 2.7µM*; NPC1 prom act: inconclusive; ELG1 genotox: 2.9µM*; Rab9 prom act: 4µM*; KinaseGlo FLuc: -5%

How did COc1ccc(-c2csc(N3CCOCC3)n2)cc1OC do in these assays?
SMN2 splice up: inconclusive; FLuc modulator: 12µM*; NPC1 prom act: inconclusive; ELG1 genotox: 18µM*; Rab9 prom act: inconclusive; KinaseGlo FLuc: -2%

Results for Cn1c(N=Nc2ccc(N3CCOCC3)cc2)[n+](C)c2ccccc21 ?
SMN2 splice up: -3%; FLuc modulator: 7.6µM*; NPC1 prom act: -14%; ELG1 genotox: 9%; Rab9 prom act: -10%; KinaseGlo FLuc: 13µM*

What do the screens show for `COc1ccc(-n2c(=O)c(-c3ccc(Cl)cc3)nc3cnc(N4CCOCC4)nc32)cc1`?
SMN2 splice up: 2%; KinaseGlo FLuc: 1%

How did N#Cc1cc2c(nc1SCc1nc3ccccc3[nH]1)CCC2 do in these assays?
SMN2 splice up: 8.9µM*; FLuc modulator: 1.3µM*; NPC1 prom act: 0.32µM*; ELG1 genotox: inconclusive; Rab9 prom act: 0.71µM*; KinaseGlo FLuc: -22%

What do the screens show for `COC(=O)c1ccccc1NC(=O)c1cnc2sc(N3CCOCC3)nn2c1=O`?
FLuc modulator: -5%

Source: PubChem BioAssay
